Screening data from PubChem.
hgDAF-12 ag = activates the H. glycines DAF-12 receptor ligand-binding domain. HEK293 GAL4-hgDAF12 UAS-luciferase reporter, agonist luminescence; normalized to butyrate control. activation, % at 6.8 µM. hit rate 1.8% among 370,000. AID 687014;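 active means activation above a cutoff set at the mean of all screened compounds plus 3 SD, cut at about 10% in these data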;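 further: 0% = DMSO wells and 100% = sodium butyrate wells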
Wnt bcat act = Wnt/beta-catenin pathway activation; Wnt/beta-catenin reporter cell assay, activator, plate reader; activation, % at 9.35 µM; hit rate 1.2% among 300,000; in the data active means activation above about 30%, passing the limit was not always enough; inconclusive means no clear call, values can overlap the other calls;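 further: 0% = neutral control wells and 100% = positive control wells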
hcDAF12 agonist = H. contortus DAF-12 activation, primary screen; hit rate 1.4% among 370,000; AID 652067; HEK293 hcDAF-12 lit1-tk-luc reporter, luminescence; 0% DMSO, 100% Δ7-dafachronic acid; activation, % at 6.8 µM;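 active means activation above the mean of all tested compounds plus 3 SD, cut at about 5.5% in these data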;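 further: 100% = response to 3 µM Δ7-dafachronic acid high control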
DAX1 StAR inh = DAX1 (NR0B1) inhibition, primary screen | AID 652010 | inhibition, % at 6.8 µM | hit rate 1.1% among 370,000 | HEK293T StAR-luciferase reporter, SF-1/DAX-1 repression relief;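 active means inhibition above the mean over all tested compounds plus 3 SD, cut at about 3.6% in these data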;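 further: 0% = DAX-1 cells with DMSO and 100% = cells lacking DAX-1 with DMSO; higher inhibition means more luminescence from relief of DAX-1 repression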
esBAF inh = inhibitors of esBAF chromatin remodeling in mouse ES cells; Bmi1-luciferase knock-in reporter, 24 h; 100% = twice the neutral-well signal; reporter increase, % at 12.5 µM; hit rate 2% among 350,000; AID 602393; in the data active means activation above about 40%; inconclusive means no clear call, values can overlap the other calls;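 further: 0% = median of the plate's neutral control wells and 100% = double that signal; a rise in the Bmi1 reporter signal indicates esBAF inhibition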
ssDAF-12 act = activators of S. stercoralis DAF-12 nuclear receptor; HEK293 ssDAF-12/GRIP1 lit1-tk-luc reporter, luminescence; % of 3 µM dafachronic acid response; activation, % at 6.8 µM; hit rate 1% among 370,000;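 active means activation above the mean over all tested compounds plus 3 SD, cut at about 0.9% in these data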;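 further: 0% = DMSO-only wells and 100% = 3 µM delta7-dafachronic acid wells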
hgDAF12 conf = confirmation of H. glycines DAF-12 agonists; shares compounds with hgDAF-12 ag; HEK293 GAL4-hgDAF12 luciferase reporter, agonist mode; percent of butyrate response; activation, % at 6.8 µM; hit rate 80% among 3,300;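 active means mean activation over triplicate wells above the hit cutoff derived from the earlier primary screen, cut at about 11% in these data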;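 further: 0% = DMSO low control and 100% = 2 mM sodium butyrate high control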
LXRb DAF12 ctr = activates human LXR-beta, counter-screen for DAF-12 agonists; shares compounds with hgDAF-12 ag; 3,300 tested, under 10 active; HEK293 Gal4-LXR luciferase reporter, 24 h; activation, % at 6.8 µM; AID 743051;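 active means mean activation of the triplicate above a set limit carried over from the primary screen, none filed active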
Target sequence (P55055 whole entry, looked up, the tested form may be a part): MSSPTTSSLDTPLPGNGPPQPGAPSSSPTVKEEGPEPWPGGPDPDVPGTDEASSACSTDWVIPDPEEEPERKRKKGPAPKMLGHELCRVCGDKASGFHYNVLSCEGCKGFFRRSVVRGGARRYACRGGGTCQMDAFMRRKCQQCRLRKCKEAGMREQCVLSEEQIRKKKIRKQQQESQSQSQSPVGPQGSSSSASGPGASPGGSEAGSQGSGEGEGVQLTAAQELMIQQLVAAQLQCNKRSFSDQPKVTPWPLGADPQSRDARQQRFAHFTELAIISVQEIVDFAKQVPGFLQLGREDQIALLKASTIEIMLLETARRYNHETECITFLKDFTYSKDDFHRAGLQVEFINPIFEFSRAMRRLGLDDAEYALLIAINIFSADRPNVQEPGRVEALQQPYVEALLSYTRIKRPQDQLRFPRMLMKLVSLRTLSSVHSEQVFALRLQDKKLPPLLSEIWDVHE
Starred values were filed as active, the others as inactive; u = inconclusive; x = not tested or not shown. An excerpt weighted towards active compounds, which were near 4.2% of everything screened.

SMILES	hgDAF-12 ag	Wnt bcat act	hcDAF12 agonist	DAX1 StAR inh	esBAF inh	ssDAF-12 act	hgDAF12 conf	LXRb DAF12 ctr
NC1=NC(=O)/C(=C/c2ccccc2OS(=O)(=O)c2ccccc2)S1	0	3	-1	-1	x	-1	x	x
Fc1ccc(/C=C/c2nnc(-c3cccs3)o2)cc1	15*	53*	4	3.7*	x	0	12*	1
COc1ccc(S(=O)(=O)N2C[C@@H](O)COC[C@@H]3O[C@@H](CC(=O)NCc4ccc(Cl)c(Cl)c4)CC[C@H]32)cc1	x	x	x	x	1	x	x	x
CC(C)Oc1cc(F)ccc1-c1cc(C(=O)NC2CCCCC2)[nH]n1	-1	-4	-3	-2	-4	-1	x	x
COc1cccc(/C=N/NC(=O)c2cccs2)c1	15*	40*	3	1	25	0	12*	1
N/C(=N\OC(=O)c1ccco1)c1ccccn1	14*	x	2	3	7	0	7	0
CC=Cc1ccc2n(c1=O)C[C@@H]1[C@@H](CO)[C@H](C(=O)NCCC)[C@H]2N1C(=O)Nc1cc(F)ccc1F (mixture of isomers)	x	x	x	x	0	x	x	x
CCC(=O)N(C)C[C@@H]1Oc2cc(-c3ccccc3F)ccc2S(=O)(=O)N([C@H](C)CO)C[C@H]1C	x	x	x	x	-2	x	x	x
CCOC(=O)N/N=C\c1ccccc1OC/C=C/c1ccccc1	14*	42*	1	-2	46*	0	8	0
Cc1nc(N)sc1C(=O)N/N=C/c1ccccc1[N+](=O)[O-]	14*	9	2	2	x	-1	10	0
CN(C(=O)/C=C/c1ccccc1)C1CCCCC1	14*	48*	5	1	x	-1	17*	1
Cc1noc(C)c1NC(=O)Nc1cccc2c1O[C@H](CN(C)S(=O)(=O)c1cccs1)[C@H](C)CN([C@H](C)CO)C2=O	x	x	x	x	-4	x	x	x
CC(=O)COc1ccc2cc(-c3ccccc3)c(=O)oc2c1	17*	19	6.2*	2	-30	0	17*	1
Nc1nc2ccc(-c3nc4ccccc4o3)cc2s1	14*	x	3	3	2	1	13*	1
CCCNC(=O)N1[C@H](CO)[C@H](c2ccccc2)[C@H]1CNC(C)=O	x	x	x	x	0	x	x	x
COc1ccccc1OCCCC(=O)Nc1nccs1	14*	6	2	4.5*	82*	0	11*	0
O=C(C[C@@H]1C=C[C@H](NC(=O)c2ccccc2)[C@@H](CO)O1)NCc1ccc(Oc2ccccc2)cc1	x	x	x	x	1	x	x	x
CCCNC(=O)N1C[C@@H](O)COC[C@@H]2O[C@@H](CC(=O)NCCCN3CCOCC3)CC[C@H]21	x	x	x	x	-2	x	x	x
O=C(Nc1nc(-c2cccs2)cs1)c1ccc(Cl)cc1	1	x	-1	-1	x	-1	x	x
CCCCS/C(N)=N/N=C/c1cc(C)ccc1O	6	x	0	0	x	0	x	x
C[C@@H]1CN([C@H](C)CO)S(=O)(=O)c2ccc(-c3ccc(C(=O)N(C)C)cc3)cc2O[C@@H]1CN(C)C(=O)C1CCCCC1	x	x	x	x	1	x	x	x
O=C(Nc1cccc(O)c1)c1cc(-c2cccs2)on1	15*	10	3	3	81*	0	21*	0
CC(/C=N/NC(=O)c1ccccn1)=C\c1ccco1	14*	3	4	2	x	1.2*	11*	1
O=C(C[C@@H]1CC[C@@H]2[C@H](COC[C@H](O)CN2C(=O)c2ccccc2)O1)Nc1ccc(-c2ccccc2)cc1	x	x	x	x	1	x	x	x
C=CCn1c2ccccc2c(=O)c2cc(C#CC3(O)CCCCC3)ccc21	9	8	5	3	3	0	x	x
SMILES	hgDAF-12 ag	Wnt bcat act	hcDAF12 agonist	DAX1 StAR inh	esBAF inh	ssDAF-12 act	hgDAF12 conf	LXRb DAF12 ctr
O=C(N/N=C/c1cccs1)c1ccc2c(c1)OCO2	14*	x	6.3*	3.8*	x	1.9*	13*	1
CC(=O)Nc1ccc(C(=O)/C=C/c2ccco2)cc1	1	x	2	1	x	-1	x	x
C/C(=N\Nc1nccnc1Cl)c1ccc(O)cc1	16*	5	6.5*	2	42*	1	11*	0
Cc1noc(C)c1NC(=O)Nc1ccc2c(c1)C(=O)N([C@H](C)CO)C[C@@H](C)[C@@H](CN(C)S(C)(=O)=O)O2	x	x	x	x	-5	x	x	x
CC(C)c1nnc(NC(=O)COc2ccccc2[N+](=O)[O-])s1	4	21	1	2	x	0	x	x
COc1ccccc1/C=N/Nc1nccnc1Cl	14*	13	5.8*	3	42*	0	10*	0
NC(N)=Nc1nc(C2COc3ccccc3O2)cs1 (stereo unspecified)	14*	53*	5	2	x	0	18*	1
COc1ccc(/C=C/C(=O)NC(=S)NNC(=O)c2cccs2)cc1	13*	1	2	1	x	-1	8	0
O=C(Nc1ccc(Br)cc1)c1ccc2ncsc2c1	19*	18	5	2	32	1.0*	15*	1
COc1ccccc1-c1ccc2n(c1=O)C[C@H]1[C@H](CO)[C@@H](C(=O)NCc3ccccc3F)N[C@@H]21	x	x	x	x	0	x	x	x
Fc1ccc(-c2nc3ccccc3[nH]2)cc1	18*	58*	3	3	70*	-1	12*	1
CCc1ccc(NC(=O)N2CCC(c3ccccc3)C2)cc1 (stereo unspecified)	18*	1	2	3.7*	x	0	14*	1
Cc1ccc(NC(=O)CSCc2ccc(F)cc2)cc1	14*	29	3	2	x	-1	10	0
O=C(O)Cn1c2ccccc2c2ccccc21	0	-1	-1	0	x	0	x	x
C[C@@H](C(=O)Nc1ccc2c(c1)OCCO2)n1nnc2ccccc2c1=O	13*	24	2	1	57*	0	14*	1
N/C(=N\OC(=O)COc1cc(Cl)c(Cl)cc1Cl)c1ccccn1	14*	16	1	3	x	-1	12*	1
Cc1ccccc1C(=O)Nc1ccc(Cl)cn1	10	x	2	1	25	-1	x	x
CO/C(N)=C(\C#N)N=Cc1ccccc1Cl	14*	0	1	2	x	1	3	0
CNc1oc(/C=C/c2ccccc2)nc1C#N	13*	x	5	2	x	1.6*	18*	1
Cc1cccc(/C=C/c2nc3ccccc3c(=O)[nH]2)c1	18*	24	4	3.7*	x	0	21*	1
